Measurements as given in PubChem BioAssay (EPA / NIEHS).
Active and inactive are the calls of the source. How the source made its calls: active means hit-call score of the fitted dose curve at least 0.9, where 1 is the maximum; inactive means score below 0.9.

Test: BSK_3C_Vis: BioMAP Diversity Plus: 3C Assay for Morphology Visualization (AID 2283025);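 further: fitted both ways so gain or loss versus DMSO counts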
Settings: primary human endothelial cells (HUVEC)
Experimental: BSK_3C is a cell-based, multiplexed-readout assay that uses umbilical vein endothelium, a human vascular primary cell, with measurements taken at 24 hours after chemical dosing in a 96-well plate.BSK_3C_Vis is an assay component measured in the BSK_3C assay. It measures NA related to cell morphology using light microscopy technology.Data from the assay component BSK_3C_Vis was analyzed into 1 assay endpoint. This assay endpoint, BSK_3C_Vis, was analyzed with bidirectional fitting relative to DMSO as the negative control and baseline of activity. Using a type of morphology reporter, gain or loss-of-signal activity can be used to understand changes in the background control. Furthermore, this assay endpoint can be referred to as a secondary readout, because this assay has produced multiple assay endpoints where this one serves a background control function. To generalize the intended target to other relatable targets, this assay endpoint is annotated to the cell morphology intended target family, where the subfamily is cell conformation.
The levels of cell surface (or secreted, indicated by the prefix "s") biomarker endpoints were measured by ELISA. Overt cytotoxicity to cells in confluent adherent cultures (all systems other than the BT system) was assessed by measuring total protein levels using sulforhodamine B (SRB) staining in parallel cultures at the time of biomarker measurements, indicated as SRB endpoints. For proliferation assays for adherent cell types, individual cell types are cultured at sub-confluence and relative cell numbers quantified by SRB staining at time points optimized for each system (48 h: 3C and CASM3C systems; 72 h: BT and HDF3CGF systems; 96 h: SAg system). SRB was performed by staining cells with 0.1% SRB after fixation with 10% TCA and reading wells at 560 nm.Viability and proliferation of PBMC (T cells) was quantified by Alamar Blue reduction for the SAg and BT systems. For PBMC viability (referred to as PBMC Cytotoxicity within the assay endpoint names), cells were plated (75,000/well in a 96-well plate) and then chemical samples added for 1 h before addition of activators, SEB and TSST-1 (20 ng/mL final concentration each). Cells were incubated for 90 h. Then, Alamar Blue (20 uL/well) (Invitrogen, Cat DAL1100) was added for 6 h, and the plates were read with a fluorescence microplate reader at 546/580 nm (excitation/emission). For PBMC proliferation, cells were plated and activated as above but incubated for only 16 h prior to addition of Alamar Blue. Plates were read after 6 h.

SMILES	AC50	outcome
CCc1ccc(O)c(C(C)(C)C)c1	39.3 µM (active)	–
C[C@]12C=CC(=O)C=C1CC[C@H]1[C@@H]3C[C@@H](O)[C@](O)(C(=O)CO)[C@@]3(C)C[C@H](O)[C@@]12F	–	inactive
O=C(O)c1ccc2c(c1)nc(C(=O)NC1CCN(C3CC3)CC1)n2Cc1cc(-c2ccc(Cl)s2)on1	–	inactive
NC(=O)N1c2ccccc2C=Cc2ccccc21	–	inactive
NC(=O)N(O)[C@@H]1COc2cc(OCc3ccccc3)ccc21	–	inactive
CCCCCCCCCCCCCCCCOS(=O)(=O)O	–	inactive
CCn1nc(C)c2c1C(=O)NCC(c1ccc(O)cc1)=N2	–	inactive
CCCC(CCC)C(=O)O	–	inactive
CCCCCCCC1CCC(=O)O1 (stereo not given)	–	inactive
Cn1c(=O)c2[nH]cnc2n(C)c1=O	–	inactive
c1ccc2ncccc2c1	–	inactive
OCC(CO)(CO)CO	–	inactive
O=C(NO)C1(NS(=O)(=O)c2ccc(Oc3ccc(F)cc3)cc2)CCOCC1	–	inactive
OCCOCCOCCO	–	inactive
OCCNCCO	–	inactive
Cc1ccc(S(=O)(=O)NC(=O)NN2CCCCCC2)cc1	–	inactive
CCOc1ccc2[nH]cc(C(=O)NCc3ccccc3)c(=O)c2n1	–	inactive
CC(C)C(=O)Nc1ccc([N+](=O)[O-])c(C(F)(F)F)c1	–	inactive
NC(=O)NN=Cc1ccc([N+](=O)[O-])o1	–	inactive
Cc1nccn1-c1ccc(Sc2cccc(C3(C(N)=O)CCOCC3)c2)cc1	–	inactive

SMILES	AC50	outcome
CC1(C)C(=O)N(Cl)C(=O)N1Cl	–	inactive
O=S1(=O)CCCO1	–	inactive
NC(N)=O	–	inactive
O=c1[nH]cnc2c1ncn2[C@H]1CC[C@@H](CO)O1	–	inactive
CCCCCCCC/C=C\CCCCCCCC(=O)OC[C@@H](O)[C@H]1OC[C@H](O)[C@H]1O	–	inactive
COCc1nnc(-c2ccc[n+]([O-])c2)n1-c1c(Cl)c(Cl)cc2[nH]c(=O)c(=O)[nH]c12	–	inactive
c1ccc2c(c1)-c1cccc3c1c-2cc1ccccc13	–	inactive
CCCCN1C(=O)[C@@H]([C@H](O)C2CCCCC2)NC(=O)C12CCN(Cc1ccc(Oc3ccc(C(=O)O)cc3)cc1)CC2	39 µM (active)	–
CC[C@H](C)C(=O)O[C@H]1C[C@H](O)C=C2C=C[C@H](C)[C@H](CC[C@@H](O)C[C@@H](O)CC(=O)O)[C@H]21	–	inactive
C=CN1CCCC1=O	–	inactive
Cn1cc[nH]c1=S	–	inactive
OC[C@H]1O[C@@](CO)(O[C@H]2O[C@H](CO)[C@@H](O)[C@H](O)[C@H]2O)[C@@H](O)[C@@H]1O	–	inactive
CC(C)c1nnc2ccc(-c3ocnc3-c3cc(F)ccc3F)cn12	–	inactive
C[C@@H](Oc1ccc(CNC(=O)c2cccnc2Oc2ccc3c(c2)OCO3)c(F)c1)C(=O)O	–	inactive
O=C(O)[C@H](O)[C@@H](O)C(=O)O	–	inactive
CNC(C)=O	–	inactive
COc1cc2c(c(OC)c1OC)-c1ccc(OC)c(=O)cc1[C@@H](NC(C)=O)CC2	0.488 µM (active)	–
CCCCC(CC)C(=O)OCCOCCOCCOC(=O)C(CC)CCCC (stereo not given)	–	inactive
CC(C)CC(C)O (stereo not given)	–	inactive
O=C(O)c1cccc(C[C@@H]2COc3ccc(OCc4nc5cc(F)ccc5s4)cc3[C@@H]2O)c1	–	inactive
